This is an account of results in PubChem BioAssay AID624405 (Broad Institute, 2012).

Screen size: about 1,900 compounds; about 250 (13%) were called active. Another 4% or so got no clear call; they are omitted. Not all results are given here. Entries with a potency or affinity are not part of this list. Values without a mark were called inactive.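 Rule for the calls: active = fitted curve reaches 40% rescue activity at or below the top valid dose, in every test run; inconclusive = test runs disagree, some active and some inactive; inactive = every run misses the threshold or moves the wrong way.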

This experiment is described as follows: rescue of simvastatin-induced ATP loss – cell-based, C2C12 myotubes, ATP luminescence, cherry pick, dose response (AID 624405).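 Note: myotubes are challenged with simvastatin at 10 µM to lower ATP.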 Conditions: 48 h, scaled: DMSO wells 0, geranylgeraniol wells 100; series mostly up to 19.5 µM; rescue activity (ATP increase): at the top concentration.
On to `C[C@H]1CN([C@@H](C)CO)S(=O)(=O)c2ccc(-c3ccc(C(=O)N(C)C)cc3)cc2O[C@@H]1CN(C)C(=O)Cc1ccccn1`, for which the “rescue activity (ATP increase)” value was 32.9%.

In the case of `CCOc1ncnc2c1[nH]c1ccccc12`, the “rescue activity (ATP increase)” value is 13.5%. Take `COc1ccc(CN(C)C[C@@H]2Oc3ccc(NC(=O)CCC(F)(F)F)cc3CC(=O)N([C@H](C)CO)C[C@H]2C)cc1`: the “rescue activity (ATP increase)” value was 27.9% [at 21 µM]. Then `COc1ccc(S(=O)(=O)Nc2ccc3c(c2)C(=O)N([C@H](C)CO)C[C@H](C)[C@@H](CN(C)S(=O)(=O)c2ccc(F)cc2)OCCCC[C@@H](C)O3)cc1`, with 25.5%; and `O=C(O)CCC(=O)OCC1CCCCC1`, with -4.14%; and `CC(C)NC(=O)Cn1c(=O)n(CC(=O)N2CCCCC2)c(=O)c2sccc21`, with -3.24%. In the case of `C[C@H]1CN([C@@H](C)CO)C(=O)c2cc(C#CC3CC3)cnc2O[C@@H]1CN(C)S(C)(=O)=O`, the “rescue activity (ATP increase)” value is 2.75%. As to `C[C@@H]1CN([C@H](C)CO)C(=O)c2cc(NS(C)(=O)=O)ccc2O[C@@H](C)CCCCO[C@@H]1CN(C)S(=O)(=O)c1ccc(Cl)cc1`, the “rescue activity (ATP increase)” value is 15.7%. The result for `O=c1c2c([nH]c3ccc(Br)cc13)CCCC2` reads -17.7%; that for `O=C(CCn1cccc1)NC1CCCc2ccccc21` (stereo not given), 9.33%; that for `Cc1ccc(CN(C(=O)c2ccco2)C(C(=O)NC2CCCC2)c2ccc(N3CCOCC3)cc2)cc1` (stereo not given), 0.628%. On to `COc1ccc(NC(=O)Nc2ccc3c(c2)C(=O)N([C@H](C)CO)C[C@H](C)[C@@H](CN(C)Cc2ccc(C(F)(F)F)cc2)OCCCC[C@H](C)O3)cc1`, for which the “rescue activity (ATP increase)” value is 14%.

In the case of `Cc1ccc(S(=O)(=O)N(C)C[C@@H]2Oc3c(NC(=O)Nc4ccccc4)cccc3C(=O)N([C@H](C)CO)C[C@H]2C)cc1`, the “rescue activity (ATP increase)” value is -25.3%. Take `Cc1ccc(S(=O)(=O)N(C)C[C@@H]2Oc3c(NC(=O)Nc4ccccc4)cccc3C(=O)N([C@@H](C)CO)C[C@@H]2C)cc1`: the “rescue activity (ATP increase)” value is 36.3%. Then `C[C@@H]1CN([C@H](C)CO)C(=O)c2cccc(NC(=O)Nc3ccccc3)c2O[C@@H]1CN(C)S(=O)(=O)c1ccccc1`, with 26.7%; and `Cc1ccc(S(=O)(=O)N(C)C[C@@H]2Oc3c(NC(=O)Nc4ccccc4)cccc3C(=O)N([C@H](C)CO)C[C@@H]2C)cc1`, with 33.4%. `c1cnc2ccc(C(c3nnnn3C3CCCC3)N3CCN(c4nc5ccccc5s4)CC3)cc2c1` (stereo not given): the “rescue activity (ATP increase)” value is 5.08%. For `CC(C)NC(=O)CN1C(=O)NC(CCc2ccccc2)C1=O` (stereo not given), the “rescue activity (ATP increase)” value was -27.9%. For `CCCn1c2c(c(O)c(C(=O)NC)c1=O)CCCC2`, the “rescue activity (ATP increase)” value is 32.2%. For `C[C@H]1CN([C@@H](C)CO)S(=O)(=O)c2ccc(C#CC3CCCCC3)cc2O[C@H]1CN(C)C(=O)Cc1ccncc1`, the “rescue activity (ATP increase)” value is -18.7%. Then `COc1ccc(S(=O)(=O)N2CCOCC2)cc1NC(=O)CSc1ncccn1`, with -4.59%; and `Cc1c(N=Cc2c(O)n(Cc3ccco3)c(=O)c3ccccc23)c(=O)n(-c2ccccc2)n1C`, with 27.1%. Then `CCOC(=O)C1CCN(S(=O)(=O)c2nc3nc(C)cc(C)n3n2)CC1`, with -11.5%. The result for `O=C(NNC(=O)c1ccncc1)Nc1ccc(N=Nc2ccccc2)cc1` reads -47.4%; that for `COc1ccc(C#Cc2ccc([C@H]3[C@H]4CN(C(=O)c5ccncc5)CCCCN4[C@H]3CO)cc2)cc1`, 28.5% [at 21 µM]; that for `C[C@@H]1CN([C@@H](C)CO)C(=O)c2cc(NS(=O)(=O)c3cccs3)ccc2O[C@@H]1CN(C)Cc1ccc2c(c1)OCO2`, 31.3%. For the compound `C[C@H]1CN([C@@H](C)CO)C(=O)c2cccc(NS(=O)(=O)c3cccs3)c2O[C@@H]1CN(C)C(=O)Nc1ccc(C(F)(F)F)cc1`, the “rescue activity (ATP increase)” value was -2.23%. Then `Cc1cccc(OCC(=O)Nc2cc(C)ccc2O)c1`, with 23.5%. Then `Cc1ccc(-c2noc(-c3cccs3)n2)cc1`, with -4.64%. Then `COc1ccccc1-c1noc(-c2ccncc2)n1`, with 8.68%; and `Cc1ccc(C(=O)OCC(=O)Nc2ccc3c(c2)OCO3)cc1S(=O)(=O)N1CCOCC1`, with -31.5%. For the compound `CCOC(=O)C(C)n1nc(/C=C/c2ccccc2)ccc1=O` (stereo not given), the “rescue activity (ATP increase)” value is -17.3%. In the case of `C[C@@H]1CN([C@@H](C)CO)C(=O)Cc2cc(NC(=O)Cc3cn(C)c4ccccc34)ccc2O[C@H]1CN(C)Cc1ccc(Oc2ccccc2)cc1`, the “rescue activity (ATP increase)” value was 10.6%. For the compound `O=C(Nc1nc2c(s1)CCCC2)c1ccc(Br)o1`, the “rescue activity (ATP increase)” value was -45%.

As for `C[C@H](CO)N1C[C@H](C)[C@@H](CN(C)S(=O)(=O)c2cn(C)cn2)Oc2ccc(NC(=O)Nc3ccc(C(F)(F)F)cc3)cc2C1=O`, the “rescue activity (ATP increase)” value is 17.3%. Take `C[C@H](CO)N1C[C@H](C)[C@@H](CN(C)S(=O)(=O)c2ccc(Cl)cc2)Oc2c(NC(=O)Nc3ccc(C(F)(F)F)cc3)cccc2C1=O`: the “rescue activity (ATP increase)” value is 1.28%. The result for `C[C@H](N)c1nnc(SCC(=O)c2ccc(Cl)cc2)o1` reads 19%; that for `CC(C)CC#Cc1cnc2c(c1)C(=O)N([C@@H](C)CO)C[C@@H](C)[C@H](CN(C)S(=O)(=O)c1cccs1)O2`, 0.138%; that for `CCn1c(CSc2nc(C)cc(C)n2)nnc1SCC(=O)Nc1nc(-c2ccccc2)cs1`, -15.7%. Then `COc1ccc(S(=O)(=O)Nc2cccc3c2O[C@H](CN(C)S(=O)(=O)c2ccc(Cl)cc2)[C@H](C)CN([C@@H](C)CO)C3=O)cc1`, with 23%. The result for `CCOc1ccccc1C(=O)n1nc(C)cc1C` reads 26.2%; that for `CCCCOC(=O)Cn1c(=O)c2c(nc3n2CCCCN3c2ccc(C)cc2)n(C)c1=O`, -4.89%; that for `CCOC(=O)Cn1c(=O)c2c(nc3n2CCN3Cc2ccccc2)n(C)c1=O`, 40.9%. With `O=C1c2ccccc2C(=O)N1CCC1=CCCCC1`, the “rescue activity (ATP increase)” value was -38.2%. The result for `C[C@@H]1CN([C@H](C)CO)C(=O)c2cccc(NS(=O)(=O)c3cccs3)c2O[C@@H]1CN(C)S(=O)(=O)c1cccs1` reads 16.3%; that for `Fc1ccccc1OCCCN1CCOCC1`, 6.51%; that for `C[C@H]1CN([C@@H](C)CO)C(=O)c2cc(/C=C/c3ccccc3)cnc2O[C@@H]1CN(C)C(=O)Nc1ccccc1F`, 21.6%.

For the compound `C=CCSc1nc(C)c2cc(C)cc(C)c2n1`, the “rescue activity (ATP increase)” value was -29.5%. The result for `CC(C)(CSc1ncccn1)NS(=O)(=O)c1ccccc1` reads -8.32%; that for `O=S(=O)(NCc1csc(-c2cccs2)n1)c1cccc(C(F)(F)F)c1`, 12.9%.

Turning to `COc1ccc(NC(=O)N(C)C[C@H]2OCCCC[C@H](C)Oc3ccc(NS(=O)(=O)c4c(C)noc4C)cc3C(=O)N([C@@H](C)CO)C[C@H]2C)cc1`, the “rescue activity (ATP increase)” value is 6.36%. Then `Cc1cc(C)n(C(=O)c2ccc(S(=O)(=O)NCC3CCCO3)cc2)n1` (stereo not given), with 2.29%. Then `C[C@@H]1CN([C@@H](C)CO)C(=O)c2cccc(NC(=O)C3CCCCC3)c2O[C@H]1CN(C)S(=O)(=O)c1ccc(Cl)cc1`, with 12.9%; and `C[C@@H]1CCCCO[C@@H](CN(C)Cc2ccc(Cl)c(Cl)c2)[C@H](C)CN([C@@H](C)CO)C(=O)c2cc(NC(=O)Cc3ccccc3)ccc2O1`, with 34.2% [at 21 µM]. On to `O=c1cc(CN2CCN(Cc3ccccc3)CC2)c2cc3c(cc2o1)CCC3`, for which the “rescue activity (ATP increase)” value was -1.9%. As to `Cc1sc2nc3ccc(N4CCCCC4)nn3c(=O)c2c1C`, the “rescue activity (ATP increase)” value was -16.1%. Then `Cc1cccn2c(=O)c3cc(C(=O)NCCC4=CCCCC4)n(C)c3nc12`, with -167%; and `CN(C)C(CNC(=O)NC1CCCCC1)c1cccnc1` (stereo not given), with 3.47%. Then `C[C@@H]1CN([C@@H](C)CO)C(=O)c2cc(NC(=O)Nc3ccc(F)cc3)ccc2O[C@@H](C)CCCCO[C@H]1CN(C)Cc1ccncc1`, with 18.6% [at 21 µM].

Turning to `COC(=O)c1cc(OC)c(OC)cc1NC(=O)Nc1cccc(C(C)=O)c1`, the “rescue activity (ATP increase)” value is 38.3%.

In the case of `C[C@H]1CN([C@@H](C)CO)C(=O)Cc2cc(NC(=O)Cc3ccccc3)ccc2O[C@@H]1CN(C)Cc1ccc(Oc2ccccc2)cc1`, the “rescue activity (ATP increase)” value is 30.6% [at 21 µM].

As for `O=C(COc1cccc(C(F)(F)F)c1)Nc1ccc(S(=O)(=O)N2CCCC2)cc1`, the “rescue activity (ATP increase)” value is -40.5%. Then `O=C(c1cnccn1)N1CCN(C/C=C/c2ccccc2)CC1`, with 16.1%; and `O=C(OCCOc1ccc(Br)cc1)c1cnccn1`, with 9.55%. For the compound `C[C@H]1CN([C@@H](C)CO)C(=O)c2cc(NC(=O)C3CC3)ccc2O[C@@H]1CN(C)CC1CCCCC1`, the “rescue activity (ATP increase)” value is 7.65% [at 21 µM]. Consider `C[C@H](CO)N1C[C@H](C)[C@H](CN(C)Cc2ccc(C(F)(F)F)cc2)Oc2c(NC(=O)Nc3cccc4ccccc34)cccc2C1=O`, for which the “rescue activity (ATP increase)” value was -21.9%.

Take `C[C@@H]1CN([C@H](C)CO)C(=O)c2cc(NC(=O)Nc3cccc4ccccc34)ccc2O[C@@H](C)CCCCO[C@@H]1CN(C)Cc1ccc2c(c1)OCO2`: the “rescue activity (ATP increase)” value was -26.6%. The result for `COc1ccc(NC(=O)Nc2ccc3c(c2)C(=O)N([C@@H](C)CO)C[C@H](C)[C@@H](CN(C)Cc2ccc(C(F)(F)F)cc2)OCCCC[C@H](C)O3)cc1` reads -29.1%; that for `C[C@@H]1CN([C@@H](C)CO)C(=O)c2cccc(NC(=O)C3CCOCC3)c2O[C@@H]1CN(C)S(=O)(=O)c1cn(C)cn1`, 10.6%; that for `COC(=O)[C@H]1[C@H](CO)[C@H]2Cn3c(ccc(C4=CCCCC4)c3=O)[C@H]2N1CC1CCCCC1`, 34.2%.
